Assay results taken from paper PMC7862700, “An all-to-all approach to the identification of sequence-specific readers for epigenetic DNA modifications on cytosine”.

Tests used:
Assay in all cases: DAPPL (digital affinity profiling via proximity ligation, sequencing); 10 mM Tris-HCl pH 7.5, 50 mM NaCl, 1 mM DTT, 4% glycerol, room temperature, 30 min; GST-TFs on glutathione beads, 16-mer random dsDNA library, 0.1% formaldehyde crosslink after washing; high values mean tight binding
FLI1 = biological target: T1, FLI1 (Homo sapiens, UniProt Q01543 1-452); settings: protein: recombinant; tags: N-terminal GST; dsDNA, one strand shown
T1 sequence: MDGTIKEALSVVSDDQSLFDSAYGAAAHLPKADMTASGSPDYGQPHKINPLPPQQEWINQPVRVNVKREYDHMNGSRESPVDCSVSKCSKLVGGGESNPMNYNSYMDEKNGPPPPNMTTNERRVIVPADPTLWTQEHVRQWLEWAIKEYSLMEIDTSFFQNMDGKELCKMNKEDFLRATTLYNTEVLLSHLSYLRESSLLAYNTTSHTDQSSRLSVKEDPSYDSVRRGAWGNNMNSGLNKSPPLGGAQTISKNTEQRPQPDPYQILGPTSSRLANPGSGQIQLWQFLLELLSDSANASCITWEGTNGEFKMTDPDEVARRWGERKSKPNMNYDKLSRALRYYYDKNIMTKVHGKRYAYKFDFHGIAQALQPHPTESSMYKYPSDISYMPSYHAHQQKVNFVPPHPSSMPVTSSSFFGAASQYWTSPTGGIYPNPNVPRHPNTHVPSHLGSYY
Summary of the method: (§1)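 In yeast, human transcription factors were expressed with a GST fusion, then pulled down on glutathione beads and given DNA barcodes. Pooled with a tag-only sample, they were exposed to 200 nmole of a 16-mer random double-stranded DNA library (Tris/NaCl/DTT/glycerol buffer, room temperature, 30 min), washed, crosslinked with 0.1% formaldehyde, proximity-ligated using BsaI/T4 ligase for 1 h at 37 °C, PCR-amplified and read on an Illumina NextSeq500. Each hexamer's frequency of reads for a factor, divided by the matching frequency for the tag-only sample, gives the binding signal.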

ELF1 = ELF1 (Homo sapiens, UniProt P32519 1-619); settings: protein: recombinant; tags: N-terminal GST; dsDNA, one strand shown
Summary of the method: as §1

SPIB = SPIB (Homo sapiens, UniProt Q01892 1-262); settings: protein: recombinant; tags: N-terminal GST; dsDNA, one strand shown
Summary of the method: as §1

ELF3 = biological target: T2, ELF3 (Homo sapiens, UniProt P78545 1-371); settings: protein: recombinant; tags: N-terminal GST; dsDNA, one strand shown
T2 sequence: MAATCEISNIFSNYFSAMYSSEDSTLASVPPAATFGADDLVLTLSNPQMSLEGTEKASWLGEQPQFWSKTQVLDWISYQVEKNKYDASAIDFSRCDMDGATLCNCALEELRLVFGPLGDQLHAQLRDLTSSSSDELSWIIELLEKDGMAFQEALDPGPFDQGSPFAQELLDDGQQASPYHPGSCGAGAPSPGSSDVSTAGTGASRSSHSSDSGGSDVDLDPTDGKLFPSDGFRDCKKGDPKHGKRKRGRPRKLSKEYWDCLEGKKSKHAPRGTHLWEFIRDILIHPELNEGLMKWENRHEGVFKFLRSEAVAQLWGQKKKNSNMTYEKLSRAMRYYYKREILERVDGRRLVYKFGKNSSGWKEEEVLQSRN
Summary of the method: as §1

ETV1 = ETV1 (Homo sapiens, UniProt P50549 1-477); settings: protein: recombinant; tags: N-terminal GST; dsDNA, one strand shown
Summary of the method: as §1

ERF = biological target: T3, ERF (Homo sapiens, UniProt P50548 1-548); settings: protein: recombinant; tags: N-terminal GST; dsDNA, one strand shown
T3 sequence: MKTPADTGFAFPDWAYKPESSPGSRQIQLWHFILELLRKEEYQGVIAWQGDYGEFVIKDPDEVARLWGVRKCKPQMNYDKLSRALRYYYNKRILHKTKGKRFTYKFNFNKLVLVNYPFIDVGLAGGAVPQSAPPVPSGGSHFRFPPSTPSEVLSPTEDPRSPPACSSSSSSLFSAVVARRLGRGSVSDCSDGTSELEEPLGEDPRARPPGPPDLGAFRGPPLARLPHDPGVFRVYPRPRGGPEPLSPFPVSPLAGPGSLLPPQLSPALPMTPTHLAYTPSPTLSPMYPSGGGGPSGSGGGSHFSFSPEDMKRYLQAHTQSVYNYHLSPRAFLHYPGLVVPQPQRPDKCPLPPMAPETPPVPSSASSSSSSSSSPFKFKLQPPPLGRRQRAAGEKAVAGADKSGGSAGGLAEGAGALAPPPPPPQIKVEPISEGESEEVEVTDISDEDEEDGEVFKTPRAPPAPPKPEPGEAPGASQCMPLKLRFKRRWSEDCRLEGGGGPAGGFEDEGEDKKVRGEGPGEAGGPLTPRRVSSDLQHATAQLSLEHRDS
Summary of the method: as §1

ETV3L = biological target: T4, ETV3L (Homo sapiens, UniProt Q6ZN32 1-361); settings: protein: recombinant; tags: N-terminal GST; dsDNA, one strand shown
T4 sequence: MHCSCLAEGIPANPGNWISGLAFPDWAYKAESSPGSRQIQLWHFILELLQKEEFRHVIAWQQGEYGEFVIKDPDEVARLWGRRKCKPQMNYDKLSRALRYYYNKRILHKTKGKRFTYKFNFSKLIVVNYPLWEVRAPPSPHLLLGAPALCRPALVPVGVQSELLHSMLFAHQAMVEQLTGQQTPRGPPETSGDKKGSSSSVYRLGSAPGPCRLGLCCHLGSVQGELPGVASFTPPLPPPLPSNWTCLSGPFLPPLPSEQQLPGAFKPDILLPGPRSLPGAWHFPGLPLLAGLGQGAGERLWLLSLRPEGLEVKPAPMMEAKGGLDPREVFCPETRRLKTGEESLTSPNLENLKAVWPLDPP
Summary of the method: as §1

ETS2 = biological target: T5, ETS2 (Homo sapiens, UniProt P15036 1-469); settings: protein: recombinant; tags: N-terminal GST; dsDNA, one strand shown
T5 sequence: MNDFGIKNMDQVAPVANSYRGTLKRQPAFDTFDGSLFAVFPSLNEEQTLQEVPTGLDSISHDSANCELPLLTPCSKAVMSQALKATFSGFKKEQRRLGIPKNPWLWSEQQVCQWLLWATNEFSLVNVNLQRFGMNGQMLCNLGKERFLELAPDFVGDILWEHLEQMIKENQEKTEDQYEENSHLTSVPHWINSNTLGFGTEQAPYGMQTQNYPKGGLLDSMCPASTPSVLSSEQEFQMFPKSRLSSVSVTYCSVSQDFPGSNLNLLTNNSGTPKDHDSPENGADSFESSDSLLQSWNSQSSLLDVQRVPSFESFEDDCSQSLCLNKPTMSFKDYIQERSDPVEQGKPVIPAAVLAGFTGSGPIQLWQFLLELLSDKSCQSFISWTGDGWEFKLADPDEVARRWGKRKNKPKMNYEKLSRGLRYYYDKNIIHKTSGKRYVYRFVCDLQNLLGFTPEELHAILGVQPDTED
Summary of the method: as §1

SPDEF = biological target: T6, SPDEF (Homo sapiens, UniProt O95238 1-335); settings: protein: recombinant; tags: N-terminal GST; dsDNA, one strand shown
T6 sequence: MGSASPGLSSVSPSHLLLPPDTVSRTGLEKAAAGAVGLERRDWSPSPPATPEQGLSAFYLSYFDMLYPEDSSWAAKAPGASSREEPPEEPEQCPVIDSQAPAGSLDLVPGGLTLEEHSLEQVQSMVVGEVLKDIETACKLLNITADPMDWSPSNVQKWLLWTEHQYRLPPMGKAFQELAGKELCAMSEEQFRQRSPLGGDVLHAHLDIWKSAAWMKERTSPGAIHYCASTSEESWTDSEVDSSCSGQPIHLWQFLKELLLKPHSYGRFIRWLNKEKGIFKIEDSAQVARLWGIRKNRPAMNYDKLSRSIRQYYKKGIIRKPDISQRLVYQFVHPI
Summary of the method: as §1

ETV7 = biological target: T7, ETV7 (Homo sapiens, UniProt Q9Y603 1-341); settings: protein: recombinant; tags: N-terminal GST; dsDNA, one strand shown
T7 sequence: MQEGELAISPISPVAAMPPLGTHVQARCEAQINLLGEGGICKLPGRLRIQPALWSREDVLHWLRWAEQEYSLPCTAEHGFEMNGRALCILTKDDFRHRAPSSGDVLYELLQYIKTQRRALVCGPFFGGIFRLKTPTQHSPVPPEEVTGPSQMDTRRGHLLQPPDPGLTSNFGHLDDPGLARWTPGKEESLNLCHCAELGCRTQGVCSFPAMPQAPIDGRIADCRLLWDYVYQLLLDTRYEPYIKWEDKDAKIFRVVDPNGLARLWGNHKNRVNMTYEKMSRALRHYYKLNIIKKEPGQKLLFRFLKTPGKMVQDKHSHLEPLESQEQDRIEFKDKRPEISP
Summary of the method: as §1

ELF5 = biological target: T8, ELF5 (Homo sapiens, UniProt Q9UKW6-2 1-255); settings: protein: recombinant; tags: N-terminal GST; dsDNA, one strand shown
T8 sequence: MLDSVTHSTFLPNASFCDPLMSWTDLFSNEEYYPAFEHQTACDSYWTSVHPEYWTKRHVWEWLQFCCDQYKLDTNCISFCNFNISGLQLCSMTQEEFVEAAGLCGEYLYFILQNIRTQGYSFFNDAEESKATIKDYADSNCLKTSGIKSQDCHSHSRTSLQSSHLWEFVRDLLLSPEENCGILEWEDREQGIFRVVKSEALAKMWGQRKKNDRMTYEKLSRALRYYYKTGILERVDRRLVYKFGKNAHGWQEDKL
Summary of the method: as §1

HSF1 = HSF1 (Homo sapiens, UniProt Q00613 1-529); settings: protein: recombinant; tags: N-terminal GST; chain copies: 3; dsDNA, one strand shown
Summary of the method: as §1

ELK3 = biological target: T9, ELK3 (Homo sapiens, UniProt P41970 1-407); settings: protein: recombinant; tags: N-terminal GST; dsDNA, one strand shown
T9 sequence: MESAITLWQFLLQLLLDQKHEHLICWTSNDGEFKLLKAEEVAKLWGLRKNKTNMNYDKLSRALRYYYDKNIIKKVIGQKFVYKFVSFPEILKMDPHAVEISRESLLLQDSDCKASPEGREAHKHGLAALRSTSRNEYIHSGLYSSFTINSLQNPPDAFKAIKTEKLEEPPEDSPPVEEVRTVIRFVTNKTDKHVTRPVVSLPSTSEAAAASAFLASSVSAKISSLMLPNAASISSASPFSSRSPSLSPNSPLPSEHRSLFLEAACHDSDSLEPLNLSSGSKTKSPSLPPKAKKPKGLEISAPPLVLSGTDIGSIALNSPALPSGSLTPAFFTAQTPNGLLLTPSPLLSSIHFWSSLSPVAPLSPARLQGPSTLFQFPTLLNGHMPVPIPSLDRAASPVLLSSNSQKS
Summary of the method: as §1

ELK4 = biological target: T10, ELK4 (Homo sapiens, UniProt P28324-2 1-405); settings: protein: recombinant; tags: N-terminal GST; dsDNA, one strand shown
T10 sequence: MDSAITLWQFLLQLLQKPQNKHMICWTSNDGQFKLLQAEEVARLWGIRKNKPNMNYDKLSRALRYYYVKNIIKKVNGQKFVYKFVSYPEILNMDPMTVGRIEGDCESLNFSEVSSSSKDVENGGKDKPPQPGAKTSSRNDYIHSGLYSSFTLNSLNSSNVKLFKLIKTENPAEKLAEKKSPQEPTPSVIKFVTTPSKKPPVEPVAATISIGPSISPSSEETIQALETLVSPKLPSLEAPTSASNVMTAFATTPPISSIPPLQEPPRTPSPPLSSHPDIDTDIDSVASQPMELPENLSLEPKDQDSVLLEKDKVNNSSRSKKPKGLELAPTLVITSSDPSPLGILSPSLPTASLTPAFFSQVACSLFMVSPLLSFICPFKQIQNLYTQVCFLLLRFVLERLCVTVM
Summary of the method: as §1

ETV3 = biological target: T11, ETV3 (Homo sapiens, UniProt P41162-2 1-143); settings: protein: recombinant; tags: N-terminal GST; dsDNA, one strand shown
T11 sequence: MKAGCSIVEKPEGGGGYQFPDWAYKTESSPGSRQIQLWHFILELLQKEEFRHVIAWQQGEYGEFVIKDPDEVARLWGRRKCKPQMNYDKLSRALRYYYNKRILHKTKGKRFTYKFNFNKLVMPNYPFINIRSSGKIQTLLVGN
Summary of the method: as §1

HSF1, sequence (Q00613 whole entry): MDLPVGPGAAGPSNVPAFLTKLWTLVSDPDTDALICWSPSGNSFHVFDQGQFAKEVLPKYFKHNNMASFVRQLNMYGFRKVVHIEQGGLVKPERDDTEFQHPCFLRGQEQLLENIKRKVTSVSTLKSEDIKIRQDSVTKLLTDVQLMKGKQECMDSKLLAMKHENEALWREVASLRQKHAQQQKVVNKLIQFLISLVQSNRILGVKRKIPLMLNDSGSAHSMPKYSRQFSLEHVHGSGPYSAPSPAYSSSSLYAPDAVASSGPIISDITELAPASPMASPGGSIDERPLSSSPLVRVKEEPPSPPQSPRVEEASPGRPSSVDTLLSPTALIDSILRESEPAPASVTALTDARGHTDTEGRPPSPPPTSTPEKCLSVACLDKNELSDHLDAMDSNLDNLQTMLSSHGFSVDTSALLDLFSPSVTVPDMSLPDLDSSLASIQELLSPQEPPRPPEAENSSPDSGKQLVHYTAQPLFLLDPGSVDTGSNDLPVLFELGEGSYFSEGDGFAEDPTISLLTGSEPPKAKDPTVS
ETV1, sequence (P50549 whole entry): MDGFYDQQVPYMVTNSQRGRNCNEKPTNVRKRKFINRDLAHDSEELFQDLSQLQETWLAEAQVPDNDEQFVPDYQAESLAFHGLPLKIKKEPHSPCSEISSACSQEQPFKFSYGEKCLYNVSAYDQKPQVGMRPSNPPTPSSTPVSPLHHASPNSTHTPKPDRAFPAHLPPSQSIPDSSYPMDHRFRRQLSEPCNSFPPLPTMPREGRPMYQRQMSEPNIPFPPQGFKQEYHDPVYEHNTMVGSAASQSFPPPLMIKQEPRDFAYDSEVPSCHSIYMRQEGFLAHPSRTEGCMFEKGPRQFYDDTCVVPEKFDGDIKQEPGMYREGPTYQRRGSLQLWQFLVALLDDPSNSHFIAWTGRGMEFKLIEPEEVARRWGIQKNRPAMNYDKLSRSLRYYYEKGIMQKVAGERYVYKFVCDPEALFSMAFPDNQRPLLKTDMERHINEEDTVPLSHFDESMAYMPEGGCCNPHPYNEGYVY
SPIB, sequence (Q01892 whole entry): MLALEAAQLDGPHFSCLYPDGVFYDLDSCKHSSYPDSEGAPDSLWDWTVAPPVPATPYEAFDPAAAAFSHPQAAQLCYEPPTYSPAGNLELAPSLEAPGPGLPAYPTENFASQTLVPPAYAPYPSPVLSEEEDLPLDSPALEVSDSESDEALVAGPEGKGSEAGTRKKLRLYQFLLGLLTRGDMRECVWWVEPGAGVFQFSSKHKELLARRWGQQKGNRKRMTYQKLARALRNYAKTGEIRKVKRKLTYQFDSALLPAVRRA
ELF1, sequence (P32519 whole entry): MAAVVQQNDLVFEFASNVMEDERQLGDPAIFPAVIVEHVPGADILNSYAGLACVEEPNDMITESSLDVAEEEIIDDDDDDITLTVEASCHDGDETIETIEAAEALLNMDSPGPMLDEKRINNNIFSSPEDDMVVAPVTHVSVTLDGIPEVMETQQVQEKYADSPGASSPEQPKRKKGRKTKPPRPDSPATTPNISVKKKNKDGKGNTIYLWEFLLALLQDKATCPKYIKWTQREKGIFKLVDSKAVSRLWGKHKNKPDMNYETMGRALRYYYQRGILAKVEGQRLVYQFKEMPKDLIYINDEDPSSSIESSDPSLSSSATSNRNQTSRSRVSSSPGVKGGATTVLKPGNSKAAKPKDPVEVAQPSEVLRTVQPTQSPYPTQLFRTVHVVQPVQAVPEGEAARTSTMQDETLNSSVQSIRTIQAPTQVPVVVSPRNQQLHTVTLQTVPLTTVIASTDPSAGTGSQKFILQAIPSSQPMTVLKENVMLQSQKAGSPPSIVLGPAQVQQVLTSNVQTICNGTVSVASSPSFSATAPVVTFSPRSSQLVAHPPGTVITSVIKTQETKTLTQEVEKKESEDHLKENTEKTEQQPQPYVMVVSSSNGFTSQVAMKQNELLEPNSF

In the case of GGATGG, the binding signal (FLI1) is reported as 1.02 fold enrichment (6-mer frequency, TF over GST control), the binding signal (ELF1) is reported as 1.05 fold enrichment (6-mer frequency, TF over GST control) and the binding signal (SPIB) is reported as 1.03 fold enrichment (6-mer frequency, TF over GST control). The binding signal (ELF3) was 1.13 fold enrichment (6-mer frequency, TF over GST control), the binding signal (ETV1) was 1.13 fold enrichment (6-mer frequency, TF over GST control) and the binding signal (ERF) was 1.05 fold enrichment (6-mer frequency, TF over GST control). The binding signal (ETV3L) was 1.08 fold enrichment (6-mer frequency, TF over GST control), the binding signal (ETS2) was 1.03 fold enrichment (6-mer frequency, TF over GST control) and the binding signal (SPDEF) was 1.09 fold enrichment (6-mer frequency, TF over GST control). For the same sequence, the binding signal (ETV7) was 1.06 fold enrichment (6-mer frequency, TF over GST control) and the binding signal (ELF5) was 1.03 fold enrichment (6-mer frequency, TF over GST control).

AGAGAA was tested, and the binding signal (HSF1) was 1.36 fold enrichment (6-mer frequency, TF over GST control).

With GAGAAT the binding signal (HSF1) was 1.44 fold enrichment (6-mer frequency, TF over GST control).

With GCCTGT the binding signal (FLI1) was 1.02 fold enrichment (6-mer frequency, TF over GST control), the binding signal (ELK3) was 1.03 fold enrichment (6-mer frequency, TF over GST control) and the binding signal (ELK4) was 1.05 fold enrichment (6-mer frequency, TF over GST control). For the same sequence, the binding signal (ETV3) was 1.04 fold enrichment (6-mer frequency, TF over GST control).
